3CLpro inhibitor = SARS-CoV 3CLpro protease inhibition; actives 0.14% (n = 290,000); inhibition, % at 6 µM; recombinant SARS-CoV 3CLpro, quenched FRET peptide cleavage; in the data active = inhibition above about 12%
Vc quorum ag = quorum light induction in luxS cqsA deficient V. cholerae. V. cholerae BH1578 lux reporter, luminescence, 6 h. activation, % at 18.7 µM. actives 0.16% (n = 350,000). AID 588436; in the data active = activation mostly above about 9.7%, no sharp cut-off
GDH-TPI counter = counter-screen for M. tuberculosis FBA inhibitors: GDH-TPI coupled enzymes | GDH-TPI coupled enzyme counterscreen, NADH absorbance | inhibition, % at 4.8 µM | actives 1.2% (n = 360,000); in the data active = inhibition above about 30%
PrPC TRFRET = cell surface PrPC inhibition, primary TR-FRET screen. P04156. TR-FRET read-out. inhibition, % at 13.8 µM. actives 0.43% (n = 370,000). AID 720596; in the data active = inhibition above about 24%
FBA Mtb inh = inhibits M. tuberculosis FBA enzyme | P9WQA3 | purified M. tuberculosis FBA, fluorescence read-out | inhibition, % at 1 µM | actives 2.3% (n = 360,000) | AID 588726; in the data active = inhibition above about 27%
Target sequence (P9WQA3 whole entry, looked up): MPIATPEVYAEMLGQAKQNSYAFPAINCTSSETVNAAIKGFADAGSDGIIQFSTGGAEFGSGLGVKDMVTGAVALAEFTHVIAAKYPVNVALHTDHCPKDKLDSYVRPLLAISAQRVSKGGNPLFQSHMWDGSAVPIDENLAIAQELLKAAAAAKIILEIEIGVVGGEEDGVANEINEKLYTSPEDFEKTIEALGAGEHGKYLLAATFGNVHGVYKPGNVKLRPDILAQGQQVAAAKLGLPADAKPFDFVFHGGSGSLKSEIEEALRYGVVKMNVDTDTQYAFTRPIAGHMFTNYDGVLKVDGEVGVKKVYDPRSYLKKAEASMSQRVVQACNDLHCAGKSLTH
Of the large screens only hits and unclear results are named; the others gave an inactive call. Shown are actives, neighbours in structure and some others; about 3.9% of the full set was active somewhere.

COc1ccccc1C(=O)NCc1ccccc1	none
CC1CC(=O)N(CC(=O)Nc2ccccc2F)c2ccccc2S1(=O)=O (stereo not drawn)	none
COc1ccccc1-c1cc(-c2ccccc2)nc(SCC(=O)O)c1C#N	none
COCCn1c(=NC(=O)c2cccs2)sc2cc(NC(C)=O)ccc21	GDH-TPI counter 45.3
CCc1ccc2cc3c(cc2n1)C(=O)c1ccccc1-3	none (no result: 3CLpro inhibitor, Vc quorum ag, GDH-TPI counter)
COc1ccc(OC)c(C(=O)c2c(C)oc3cc([N+](=O)[O-])c(O)c([N+](=O)[O-])c23)c1	GDH-TPI counter 36
COCCCNC(=O)CSc1nc2ccccc2c(=O)n1CCc1ccc(S(N)(=O)=O)cc1	FBA Mtb inh 32
C#CCn1cc(/C=C2\NC(=O)NC2=O)c2ccccc21	none
CC(=O)Nc1ccc2c(c1)Cc1cc(N3C(=O)C=CC3=O)ccc1-2	none (no result: 3CLpro inhibitor)
CC1=CS/C(=C(/C#N)C(=O)N2CCOCC2)N1c1ccccc1	GDH-TPI counter 32
O=C(N/N=C/c1cccnc1)/C(=C\c1cccs1)NC(=O)c1ccccc1	GDH-TPI counter 46.7
Cc1cc(C)n(C(N)=NC(=O)c2ccccc2)n1	none (no result: 3CLpro inhibitor)
Cc1ccc(N(C)S(=O)(=O)c2cccc(C(=O)Oc3ccc4c(C)cc(=O)oc4c3)c2)cc1	FBA Mtb inh 131
O=S(=O)(N/N=C\C=C\c1ccccc1)c1ccc(Br)cc1	GDH-TPI counter 39
CC(C)NC(=O)c1onc(CSc2cccc(F)c2)c1C(=O)O	none
Cc1ccc(C(=O)NCCc2cccs2)cc1	none
COc1ccc(OC)c(/C=C/C(=O)N(C)CC(=O)Nc2ccc(C)cc2)c1	none
C[n+]1ccccc1/C=C/c1ccc(F)c(F)c1	GDH-TPI counter 35
COc1ccc(N2CCN(CCNC(=O)c3c(C)cc(=O)oc3C)CC2)cc1	GDH-TPI counter 40.5
CC(=O)Nc1nc2cc3c(cc2s1)OCO3	none
COc1cc(/C=C(/C#N)C(=O)Nc2ccccc2)ccc1OCc1ccc(C(=O)O)cc1	none
CCOC(=O)c1sc(=S)n(C)c1NC(=O)c1ccccc1	GDH-TPI counter 36
O=C1C(Oc2ccccc2)C(c2ccc3c(c2)OCO3)N1CCc1ccc(F)cc1 (stereo not drawn)	GDH-TPI counter 33.3
CC1CCC/C(=C\c2ccc(O)cc2)C1=O (stereo not drawn)	GDH-TPI counter 32.4 (no result: 3CLpro inhibitor)
Cc1ccccc1OCc1nc(C#N)c(N2CCCC2)o1	none
COc1ccc(C(=O)/C=C/c2ccc(O)cc2)c2c1CC(O)C(C)(C)O2 (stereo not drawn)	GDH-TPI counter 33 (no result: 3CLpro inhibitor)
O=C1NC(=S)N/C1=C\c1ccccc1OCc1ccc(C(=O)O)cc1	GDH-TPI counter 42
CCCNC(=O)c1cc(C2CCCCN2S(=O)(=O)c2ccccc2)on1 (stereo not drawn)	none (no result: 3CLpro inhibitor)
COc1ccc2nc(NC(=O)CCc3nc(-c4ccccc4F)no3)sc2c1	none
COc1ccc(/C=N/NC(=O)c2cccs2)c2ccccc12	GDH-TPI counter 32 (no result: 3CLpro inhibitor)
COc1ccc(/C=N/NC(=O)c2cccc([N+](=O)[O-])c2)cc1O	GDH-TPI counter 32.5
Oc1c(Br)cc(/C=N/NC(=S)NCc2ccco2)cc1Br	GDH-TPI counter 33
Cc1c(C=O)c2ccccn2c1C(=O)c1ccccc1	none
CC(=O)OC1C2CCC1C([N+]1(C)CCCCC1)CC2 (stereo not drawn)	none
CC1CCCCN1N=Nc1nc2c([nH]1)c(=O)n(C)c(=O)n2C (stereo not drawn)	GDH-TPI counter 39 (no result: 3CLpro inhibitor)
CCCn1c(=N)c(C(=O)NCC2CCCO2)cc2c(=O)n3cccc(C)c3nc21 (stereo not drawn)	FBA Mtb inh active
C=C(C)Cn1c2ccc(NC(=O)CCOCC)cc2c(=O)n1C	FBA Mtb inh active (no result: 3CLpro inhibitor)
Cc1c(C=O)c2ccccn2c1C(=O)c1ccc(F)cc1	GDH-TPI counter 33
S=c1nc(-c2ccccc2)[nH]c2ccc(Br)cc12	none
COC(=O)/C=C/c1ccc2c(c1)OCO2	none
O=C(O)/C(=C\c1ccccc1OC(F)F)c1ccc(-c2ccccc2)cc1	none
O=C(NCc1nc2ccccc2[nH]1)c1cccs1	none
Cc1cc(=O)c2c(N(C)C)cccc2[nH]1	FBA Mtb inh active (no result: 3CLpro inhibitor)
COc1ccc(C=NNC(=O)c2ccccc2NS(=O)(=O)c2cccs2)cc1O	none (no result: 3CLpro inhibitor)
CC(=O)c1csc(CS(=O)(=O)c2ccccn2)n1	none
CCOC(=O)c1csc(NC(=O)c2cc3ccccc3o2)n1	GDH-TPI counter 43
COc1ccc(C(=O)N/C(=C\c2ccc([N+](=O)[O-])cc2)C(=O)NC(CCSC)C(=O)O)cc1 (stereo not drawn)	GDH-TPI counter 33.5
CCOc1ccc(/C=N/NC(=O)C(=O)NCc2ccco2)cc1	GDH-TPI counter 33
CC(=O)NC1=C(N2CC2C)C(=O)C(NC(C)=O)=C(N2CC2C)C1=O (stereo not drawn)	GDH-TPI counter 32 (no result: 3CLpro inhibitor)
Cc1nnc(SCC(=O)N/N=C/c2cc(Cl)c(O)c(Cl)c2)s1	GDH-TPI counter 35
COc1ccccc1/C=N/NC(=S)NCc1ccco1	GDH-TPI counter 38
COc1ccc2c(c1)C=C(CN1CCN(C3CCCC3)C(CCO)C1)CO2 (stereo not drawn)	none
Cc1ccc(NC(=O)c2ccc(NCc3ccco3)c([N+](=O)[O-])c2)cc1Cl	none
O=C(N/N=C\c1ccc(COc2ccc([N+](=O)[O-])cc2)o1)c1ccc(Cl)cc1	GDH-TPI counter 42
Cn1ncc2c1NC(c1ccc(F)cc1)SCC2=O (stereo not drawn)	none (no result: 3CLpro inhibitor)
Cc1ccc(/C=N/NC(=O)C(O)c2ccccc2)o1 (stereo not drawn)	GDH-TPI counter 31
COc1ccc(-c2cc(C(=O)O)c3c(C)nn(-c4ccccn4)c3n2)cc1	none (no result: Vc quorum ag, GDH-TPI counter, FBA Mtb inh)
Nc1nc2nccc(-c3ccco3)n2n1	FBA Mtb inh active
O=C(NCCc1ccccc1Cl)[C@@H]1CCCN1C(=O)[C@@H](NC(=O)N1CCOCC1)C1CCCCC1	none (no result: 3CLpro inhibitor, Vc quorum ag, GDH-TPI counter, FBA Mtb inh)
CC1(C)CC(=O)c2sc(N3CCCCC3)nc2C1	GDH-TPI counter 42
CCN=c1scc(-c2ccco2)n1/N=C/c1ccc(OC)c(O)c1	GDH-TPI counter 32
COc1ccc(N(C)S(=O)(=O)c2cccc(C(=O)Nc3cccc(C(=O)NC4CC4)c3)c2)cc1	none (no result: 3CLpro inhibitor)
Cc1ccsc1/C=C(\CC(=O)O)c1nc2ccccc2o1	GDH-TPI counter 44
O=C(N/N=C/C=C/c1cccc([N+](=O)[O-])c1)c1ccncc1	none
Cc1cccc(NC(=O)C2CCCN(c3ncnc4c3nc3n4CCCCC3)C2)n1 (stereo not drawn)	none
O=C(CSc1nnc2ccccn12)NNC(=O)c1ccc(Br)cc1	none
C=C1C(=O)OC2CC1C(O)CC(C)=CCCC(C)=CC(O)CC2C (stereo not drawn)	PrPC TRFRET 33 (no result: 3CLpro inhibitor)
O=[N+]([O-])c1ccc(N2CCSCC2)cc1	GDH-TPI counter 71
COc1ccc2cc(C(N)=O)/c(=N\NC(=O)c3ccccc3)oc2c1	FBA Mtb inh 112.2
C#CCn1cc(/C=N/NC(=O)c2cc3ccccc3o2)c2ccccc21	GDH-TPI counter 32

Bioassay records as filed in PubChem.
